# The list is not random: actives were taken first. Their share in the collection is about 1.2%.
# RGS4-Gao reg – modulates binding of RGS4 to human Galphao; P09471; Multiplexed bead flow cytometry; actives lie on both sides; binding response (% of control), % at 10 µM; actives 0.33% (n = 220,000); AID 1415; in the data active means binding response below about 49% or above about 150%; inactive means in between;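 further: fluorescent Galphao activated with aluminum fluoride binding bead-coupled RGS4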
# RGS7-Gao reg – modulates binding of RGS7 to human Galphao; actives 0.35% (n = 220,000); Multiplexed bead flow cytometry; actives lie on both sides; binding response (% of control), % at 10 µM; P09471; in the data active means binding response below about 49% or above about 150%; inconclusive means no clear call, values can overlap the other calls; inactive means in between;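 further: fluorescent Galphao held in activated GDP-AlF4 state binding bead-coupled RGS7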
# RGS8-Gao – modulates binding of RGS8 to human Galphao; P09471; multiplexed bead flow cytometry; actives lie on both sides; response (percent of control binding), % at 10 µM; actives 0.34% (n = 220,000); in the data active means response below about 60% or above about 140%; inactive means in between;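 further: Galphao activated as the GDP aluminium fluoride complex binding bead-coupled RGS8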
# Avidin fluor – avidin bead compound fluorescence profile; Avidin beads, compound fluorescence 488/530 nm, flow cytometry; stronger effect = higher value; fluorescence (KMESF) at 10 µM; actives 0.38% (n = 220,000); AID 1775; in the data active means fluorescence above about 47
# RGS16-Gao HTS – modulates binding between human RGS16 and Galphao | AID 1441 | actives 0.38% (n = 220,000) | O15492+P09471 | bead-based flow cytometry RGS16-Galphao binding, fluorescence; actives lie on both sides | binding response (% of control), % at 10 µM;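 further: Galphao activated by GDP with aluminum fluoride before binding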
# GSH bead fluor – compound fluoresces at 488/530 nm on GSH beads; GSH beads flow cytometry, compound fluorescence 488/530 nm; stronger effect = higher value; fluorescence (KMESF) at 10 µM; actives 0.25% (n = 190,000); AID 1776; in the data active means fluorescence above about 89;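 further: glutathione beads carrying GST-tagged Bcl family fusion proteins plus one bare bead set; values are compound well signal with DMSO vehicle wells as background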
# RGS-Gao – RGS4-Galphao interaction regulator (human); shares compounds with RGS16-Gao HTS; actives 99% (n = 1,600); multiplexed bead flow cytometry, RGS–Galpha-o binding; RGS4–Galpha-o binding response, % at 10 µM; AID 1504;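 further: fluorescently labeled Galpha-o bound to GDP with aluminium fluoride binding biotinylated RGS beads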
# Target sequence (P09471 whole entry, looked up): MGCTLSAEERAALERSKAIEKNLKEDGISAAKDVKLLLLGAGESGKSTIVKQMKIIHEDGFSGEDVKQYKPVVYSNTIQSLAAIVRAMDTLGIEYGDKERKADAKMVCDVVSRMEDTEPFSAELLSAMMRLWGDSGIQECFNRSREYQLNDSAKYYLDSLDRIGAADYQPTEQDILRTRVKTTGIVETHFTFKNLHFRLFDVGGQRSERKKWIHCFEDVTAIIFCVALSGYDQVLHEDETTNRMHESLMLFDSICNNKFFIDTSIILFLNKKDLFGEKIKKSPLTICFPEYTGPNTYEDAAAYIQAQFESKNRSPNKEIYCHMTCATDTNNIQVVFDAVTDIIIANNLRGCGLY
# Target sequence (P49798 whole entry, looked up): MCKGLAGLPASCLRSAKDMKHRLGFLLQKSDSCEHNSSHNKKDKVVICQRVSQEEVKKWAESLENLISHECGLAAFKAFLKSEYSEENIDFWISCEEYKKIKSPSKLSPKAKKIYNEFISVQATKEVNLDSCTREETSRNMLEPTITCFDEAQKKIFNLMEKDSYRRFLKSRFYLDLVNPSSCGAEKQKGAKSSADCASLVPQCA
# Biotin-avidin – interferes with biotinylated probe binding to avidin beads; streptavidin beads, fluorescein-biotin binding, flow cytometry; inhibition, % at 10 µM; 1,700 tested, under 10 active; shares compounds with RGS16-Gao HTS;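 active means inhibition above 50%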;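 further: median green fluorescence of gated singlet beads compared with DMSO control wells; 0% = DMSO wells and 100% = complete loss of bead fluorescence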
# RGS8-Gao single – confirmation of regulators of human RGS8-Galphao interaction | shares compounds with RGS16-Gao HTS | bead-based flow cytometry RGS8-Galphao binding, fluorescence; actives lie on both sides | binding response (% of control), % at 10 µM | actives 3% (n = 1,700); in the data active means binding response below about 72% or above about 130%; inactive means in between;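 further: Galphao activated as GDP AlF4 complex before binding bead RGS8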
# RGS7-Gao confirm – RGS7-Galphao interaction regulation, single point confirmation. shares compounds with RGS16-Gao HTS. bead-based flow cytometry RGS7-Galphao binding; actives lie on both sides. response (percent of control binding), % at 10 µM. actives 7.8% (n = 1,700). AID 1837; in the data active means response below about 75% or above about 130%; inactive means in between;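 further: fluorescent Galphao activated with GDP and aluminum fluoride binding bead-coupled RGS7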
# RGS16-Gao single – confirmation of regulators of human RGS16-Galphao interaction; response (% of control binding), % at 10 µM; shares compounds with RGS16-Gao HTS; bead-based flow cytometry, RGS16-Galphao binding; actives lie on both sides; AID 1838; actives 4% (n = 1,700); in the data active means response below about 74% or above about 130%; inactive means in between;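 further: Galphao activated as the GDP aluminium fluoride complex binding bead-coupled RGS16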
# RGS4-Gao confirm – RGS4-Galphao interaction regulation, single point confirmation; shares compounds with RGS16-Gao HTS; RGS4-Galphao binding, multiplexed bead flow cytometry; actives lie on both sides; binding response (% of control), % at 10 µM; actives 4% (n = 1,700); AID 1840; in the data active means binding response below about 74% or above about 130%; inactive means in between
# RGS19-Gao single – RGS19-Galphao interaction regulation, single point confirmation | response (percent of control binding), % at 10 µM | shares compounds with RGS16-Gao HTS | actives 5% (n = 1,700) | AID 1841 | bead-based flow cytometry RGS19-Galphao binding; actives lie on both sides; in the data active means response below about 50% or above about 160%; inactive means in between;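 further: 100% = no compound control and 0% = blank background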
# * = called active by the depositor; ? = inconclusive; / = no result given; [ ] = remark or other dose. Unless noted, how the calls were made is not given here.
SMILES,RGS4-Gao reg,RGS7-Gao reg,RGS8-Gao,Avidin fluor,RGS16-Gao HTS,GSH bead fluor,RGS-Gao,Biotin-avidin,RGS8-Gao single,RGS7-Gao confirm,RGS16-Gao single,RGS4-Gao confirm,RGS19-Gao single
Cc1ccccc1C(=O)NC(CC(C)C)C(=O)OCC(=O)c1c(N)n(C)c(=O)n(C)c1=O (stereo unspecified),97,?,99,10,95,18,/,/,/,/,/,/,/
CCOc1ccc(CCNC(=O)C(C)n2nc(C)n3c(cc4occc43)c2=O)cc1OCC (stereo unspecified),96,97,98,8,99,14,/,/,/,/,/,/,/
CC(C)NS(=O)(=O)c1ccc(OCC(=O)Nc2ccc3c(c2)OCO3)cc1,38*,31*,39*,6,33,12,/,-2,99,96,99,97,92
CCCNC(=O)CN1C(=O)NC2(CCCc3cc(OC)ccc32)C1=O (stereo unspecified),108,110,148*[activator],6,253,17,108*,/,/,/,/,/,/
CCN1CCN(C(=S)c2ccc(OCC(=O)N3CCOCC3)cc2)CC1,8.1*,8.8*,17*,-2,5.2*,20,/,0,108,100,110,102,132
Nn1c(SCC(=O)NC2CCCCC2)nnc1C1CC1,102,102,102,11,103,36,/,/,/,/,/,/,/
Cn1cnnc1SCC(=O)Nc1c(F)cc(F)cc1Br,/,/,/,/,/,41,/,1,102,97,101,101,96
CCC(C)(C)n1nnnc1CN1CCN(c2ccc(OC)cc2)CC1,102,107,97,9,99,13,/,/,/,/,/,/,/
COc1cc(-c2[nH]ncc2CN(C)Cc2cc(C)[nH]n2)cc(OC)c1OC,103,104,104,10,102,50,/,/,/,/,/,/,/
O=C(NC1(C(F)(F)F)NC(=O)N(Cc2ccccc2)C1=O)c1cccnc1 (stereo unspecified),106,103,101,6,103,31,/,/,/,/,/,/,/
COc1cccc(NC(=O)CSc2nnc(CN3CCOCC3)n2C)c1,31*,22*,17*,-1,6.3*,19,/,1,103,102,103,102,100
COCC(=O)NC1(c2nnnn2CCOC(=O)Nc2ccc(Cl)cc2)CCCCC1,116,255*[activator],101,68*,98,23,116*,0,108,115,109,110,106
CCC(CC)NC(=O)c1cccc([N+](=O)[O-])c1C,116,113,138,5,237*[activator],10,116*,0,101,100,99,98,99
O=C(NC(=S)Nc1ccc(N2CCCCC2)cc1)c1ccc2c(c1)OCCO2,107,107,125,14,204*[activator],6,107*,0,102,98,100,97,101
C#CCOC(=O)C(NC(=O)c1ccccc1)=C(C)C,78,90,83,0,-38*,40,78*,1,103,102,102,102,101
CCCCC(O)(CCCC)C(=O)NN(C(=O)c1cccnc1Cl)c1ccccc1,75,?,89,6,78,/,/,/,/,/,/,/,/

# Assay outcomes as filed in PubChem BioAssay.
